TDP1 block: TDP1 (human) enzyme inhibition; recombinant TDP1, AlphaScreen DNA substrate cleavage; hit rate 0.28% among 350,000; Q9NUW8; Potency, µM (highest dose often 130 µM), without a hit: at the highest dose activity change, negative = inhibition, hits mostly inhibitors; AID 485290; note: nearly all actives have a fitted effect of over 40% in size
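Steps: enzyme plus compound, 15 min RT; add biotin/phosphotyrosine-FITC oligonucleotide (15 nM final), react 5 min; add donor/acceptor beads (10 ug/ml final), 10 min; read AlphaScreen. Tdp1 at 1 nM final.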
GCN5L2 inh: blocks human GCN5L2 histone acetyltransferase; Q92830; GCN5L2 HAT assay, ThioGlo1 CoA-SH fluorescence; Potency, µM (titrated, usually from 58.9 µM), for the others: at the highest dose activity change, negative = inhibition, actives largely listed as inhibitors; hit rate 0.21% among 390,000; AID 504327
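Enzyme at 20nM final was mixed with library compounds for 15 min at room temperature. Peptide H3(1-25) at 75uM, acetyl-CoA at 70uM and ThioGlo1 at 50uM were then added. Plates were read immediately and after 20 min (Ex340nm/Em540nm).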
DT40 TDP1 CPT: DT40-hTDP1 cell growth loss with CPT | chicken DT40 Tdp1-/-;hTDP1 cells + 20 nM CPT, ATP luminescence, 48 h | Potency, µM (doses to about 46.2 µM), without a hit: at the highest dose activity change, negative = growth inhibition, hits mostly inhibitors | hit rate 12% among 420,000 | AID 686979; note: nearly all actives have a fitted effect of over 55% in size
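Cell growth measured by CellTiter-Glo luminescence after a minimum 48 h, 37 C compound exposure with 20 nM CPT in Tdp1-knockout DT40 cells stably expressing hTDP1, seeded 400/well; qHTS titration format.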
PLK1 PBD inh: inhibitors of human PLK1 polo-box domain binding; P53350; Plk1 PBD binding of FITC phosphopeptide, fluorescence polarization; Potency, µM, for the others: max response, negative = inhibition, actives largely listed as inhibitors; hit rate 2.8% among 360,000; AID 720504; note: series mostly up to about 57 µM; nearly all actives have a fitted effect of over 65% in size
Target sequence (P53350 whole entry, looked up, the tested form may be a part): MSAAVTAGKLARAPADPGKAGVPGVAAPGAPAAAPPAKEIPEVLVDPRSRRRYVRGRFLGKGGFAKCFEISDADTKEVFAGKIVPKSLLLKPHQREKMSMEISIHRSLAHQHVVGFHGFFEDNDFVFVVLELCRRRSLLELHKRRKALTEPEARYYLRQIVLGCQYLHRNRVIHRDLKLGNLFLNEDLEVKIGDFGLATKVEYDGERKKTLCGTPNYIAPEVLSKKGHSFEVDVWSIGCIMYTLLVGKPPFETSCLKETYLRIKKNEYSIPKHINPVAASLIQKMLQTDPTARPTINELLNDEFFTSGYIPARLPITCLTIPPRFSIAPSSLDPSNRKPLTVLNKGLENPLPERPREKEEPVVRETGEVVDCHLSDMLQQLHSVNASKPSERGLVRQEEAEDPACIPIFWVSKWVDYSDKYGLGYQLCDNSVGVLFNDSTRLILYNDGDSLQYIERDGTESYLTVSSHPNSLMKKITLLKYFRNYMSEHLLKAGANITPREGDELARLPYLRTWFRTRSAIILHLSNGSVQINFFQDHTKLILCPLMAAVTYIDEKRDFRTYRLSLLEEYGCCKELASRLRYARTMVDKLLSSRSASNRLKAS
VDR inh: inhibitors of human vitamin D receptor | P11473 | VDR-SRC2-3 peptide fluorescence polarization, 2 h | Potency, µM, without a hit: max response, negative = inhibition, usual class: inhibitors | hit rate 0.93% among 400,000 | AID 504847
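The screen uses fluorescence polarization to detect compounds that interfere with recruitment of the SRC2-3 coactivator peptide to VDR; plates are read after 2 h at room temperature.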
DT40 TDP1 no CPT: qHTS for Inhibitors of human tyrosyl-DNA phosphodiesterase 1 (TDP1): qHTS in cells in absence of CPT | DT40 Tdp1-/- hTDP1 cells, no CPT, ATP luminescence, 48 h | AID 686978, 2013 | hit rate 15% among 420,000 | Potency, µM (titrated, usually from 46.2 µM), for the others: at the highest dose activity change, negative = growth inhibition, most hits filed as inhibitors; note: nearly all actives have a fitted effect of over 55% in size
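Chicken DT40 Tdp1-/- cells complemented with human TDP1, screened without camptothecin (DMSO vehicle only), 400 cells/well. Compounds pin-transferred, cells incubated at 37 °C for at least 48 hr. Growth read as ATP-dependent luminescence (CellTiter-Glo, 30 min at RT).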
Active calls of the source: *. Only some compounds are listed: those with a hit (about 18% of all), similar ones and a draw of the others. Calls come from the whole dose curve; as a rule, active = well fitted curve in the direction sought with a large enough effect; inconclusive = small, poorly fitted or top-dose-only effect, or another doubt; inactive = no such curve, though single readings can be large; an effect the other way counts as inactive or inconclusive. % is set by controls: 0 for no effect and ±100 for the full control effect; potency is the fitted concentration of half-maximal effect.

For Cc1ccc(S(=O)(=O)NCC23C=CC(O2)C2C(=O)N(c4ccccc4)C(=O)C23)cc1 (centres undefined) the results were TDP1 block 9%, GCN5L2 inh -10%, DT40 TDP1 CPT inconclusive, PLK1 PBD inh -5%, VDR inh 6% and DT40 TDP1 no CPT inconclusive.
For Cc1cc(Br)c(NC(=O)CN2C(=O)NC3(CCOc4ccccc43)C2=O)c(Br)c1 (centres undefined) the results were DT40 TDP1 CPT inconclusive, PLK1 PBD inh -5% and DT40 TDP1 no CPT inconclusive.
For COc1cc2nc(NCCc3cccc(C)c3)n3nc(-c4ccccc4)nc3c2cc1OC the results were TDP1 block 2%, GCN5L2 inh 1%, DT40 TDP1 CPT inconclusive, VDR inh -15% and DT40 TDP1 no CPT inconclusive.
Screening COc1cc2[nH]c(=S)nc(NCc3cccs3)c2cc1OC returned TDP1 block 6%, GCN5L2 inh -6%, DT40 TDP1 CPT -29%, PLK1 PBD inh -14%, VDR inh 1% and DT40 TDP1 no CPT 23µM*.
`Cc1cccc(Nc2c(-c3cccs3)nc3nc(C)cc(C)n23)c1` gave TDP1 block 8%, GCN5L2 inh -9%, DT40 TDP1 CPT 26µM*, VDR inh -2% and DT40 TDP1 no CPT inconclusive.
For Cn1c(OCc2ccc3c(c2)OCO3)nc2c1c(=O)n(Cc1cccc(Cl)c1)c(=O)n2C the results were DT40 TDP1 CPT inconclusive, PLK1 PBD inh inconclusive, VDR inh 7% and DT40 TDP1 no CPT 10µM*.
`Cc1sc(NC(=O)CCCC(=O)O)c(C#N)c1C` gave TDP1 block -3%, GCN5L2 inh -17%, DT40 TDP1 CPT -1%, PLK1 PBD inh -8%, VDR inh 3% and DT40 TDP1 no CPT -16%.
CCOC(=O)N1CCN(C(=O)c2ccc(CS(=O)(=O)c3ccc(OC)cc3)o2)CC1 was read as TDP1 block -2%, GCN5L2 inh -21%, DT40 TDP1 CPT -25%, PLK1 PBD inh 27µM*, VDR inh inconclusive and DT40 TDP1 no CPT inconclusive.
For Nc1nc(N)c(N=O)c(Nc2cccc(Cl)c2)n1 the results were DT40 TDP1 CPT 5.8µM*, PLK1 PBD inh -7% and DT40 TDP1 no CPT 10µM*.
CC1=C(C(=O)Nc2ccc(Cl)cc2)C(C(C)C)n2nc(SCc3ccc(Cl)cc3)nc2N1 (centres undefined) was read as TDP1 block 5%, GCN5L2 inh -7%, DT40 TDP1 CPT 16µM*, VDR inh -9% and DT40 TDP1 no CPT 23µM*.
For FC(F)(F)Oc1ccccc1C(c1nnnn1Cc1ccccc1)N1CCN(C/C=C/c2ccccc2)CC1 (centres undefined) the results were DT40 TDP1 CPT inconclusive, PLK1 PBD inh -13% and DT40 TDP1 no CPT inconclusive.
CCn1c(-c2ccccc2F)nc2cc(C(=O)N3CCCC(CO)C3)cc(NC(C)=O)c21 (centres undefined) was read as DT40 TDP1 CPT 1% and DT40 TDP1 no CPT 9%.
Screening Cc1ccc(C(=O)N/N=C/c2ccc3c(c2)OCO3)o1 returned TDP1 block 3%, GCN5L2 inh -7%, DT40 TDP1 CPT -18%, PLK1 PBD inh 2%, VDR inh 14% and DT40 TDP1 no CPT -1%.
FC(F)(F)c1ccc(C2[C@H]3CN(CC4CCCCC4)[C@H](c4ccccc4)C34CC2(c2ccccc2)C4)cc1 (some centres undefined) was read as TDP1 block 8%.
For CCN(CC)c1ccc(C2C(C(N)=O)=C(C)Nc3ncnn32)cc1 (centres undefined) the results were TDP1 block -1%, GCN5L2 inh 4%, DT40 TDP1 CPT -2%, VDR inh 8% and DT40 TDP1 no CPT -21%.
For CC[C@H](C)[C@H](NC(=O)[C@H](CC(=O)O)NC(=O)[C@H](CC(C)C)NC(=O)[C@H](Cc1cnc[nH]1)NC(=O)[C@H](C)NC(=O)[C@H](Cc1ccccc1)NC(=O)[C@H](Cc1ccc(O)cc1)NC(=O)[C@@H](NC(=O)[C@H](C)NC(=O)[C@H](CCC(=O)O)NC(=O)[C@H](CCCCN)NC(=O)[C@H](CC(=O)O)NC(=O)[C@H](CCSC)NC(=O)[C@H](CC(C)C)NC(C)=O)C(C)C)C(=O)N[C@H](C(=O)N[C@@H](Cc1c[nH]c2ccccc12)C(=O)O)[C@@H](C)CC the results were GCN5L2 inh 0% and VDR inh -5%.
Screening COc1ccc(C(NC(=O)C2CCN(CCOc3ccc(Cl)cc3Cl)CC2)c2cccs2)cc1 (centres undefined) returned DT40 TDP1 CPT inconclusive, PLK1 PBD inh -1% and DT40 TDP1 no CPT 16µM*.
CCC1=C(c2ccc(C)cc2)S(=O)(=O)N=C1N1CCC(C(=O)N2CCCCC2)CC1 was read as TDP1 block 10%, GCN5L2 inh -6%, DT40 TDP1 CPT -30%, VDR inh 4% and DT40 TDP1 no CPT inconclusive.
COc1ccccc1NC(=O)c1oc2ccccc2c1NC(=O)c1cccc(OC)c1OC was read as TDP1 block -4%, GCN5L2 inh -9%, DT40 TDP1 CPT 5.8µM*, VDR inh -25% and DT40 TDP1 no CPT 5.8µM*.
`COc1ccc(S(=O)(=O)NCCc2csc3nc(-c4cccc(C)c4)nn23)cc1F` gave TDP1 block 3%, GCN5L2 inh 3%, DT40 TDP1 CPT inconclusive, VDR inh 2% and DT40 TDP1 no CPT 21µM*.
O=C(CN1C(=O)CSc2ccc(S(=O)(=O)N3CCCCCC3)cc21)NCCc1ccccc1 was read as DT40 TDP1 CPT inconclusive, PLK1 PBD inh -2%, VDR inh 30% and DT40 TDP1 no CPT 23µM*.
For COc1ccc(/C=C/c2cc(O)cc(O[C@H]3OC(CO)C(O)C(O)C3O)c2)cc1 (some centres undefined) the results were TDP1 block 1%, GCN5L2 inh 0%, DT40 TDP1 CPT 0%, VDR inh 3% and DT40 TDP1 no CPT -1%.
`O=C(c1cc(=O)c2ccccc2o1)N(Cc1ccccc1)C1CCS(=O)(=O)C1` (centres undefined) gave TDP1 block 1%, GCN5L2 inh -6%, DT40 TDP1 CPT 0%, PLK1 PBD inh 0%, VDR inh -17% and DT40 TDP1 no CPT 15%.
COc1ccc(OC)c(-c2cc(C(=O)Nc3c(C)nn(Cc4ccccc4C)c3C)no2)c1 was read as TDP1 block 4%, GCN5L2 inh -23%, DT40 TDP1 CPT 10µM*, PLK1 PBD inh 1%, VDR inh 14% and DT40 TDP1 no CPT 10µM*.
